Laboratory results: PubChem BioAssay AID1159580 (chemical genetic matrix, 2015)
“And” between values parts separate entries of the source, which are not always exact repeats. Equal values may be shown once. The campaign covered roughly 5,500 compounds. About 2,000 (36%) were called active. Not shown: some 18% with an inconclusive outcome. No stated cut-off is given here; in the data, active means normalized growth mostly below about 0.91 (no sharp cut-off); inconclusive means no clear call, values can overlap the other calls; inactive means mostly above about 0.92. The list shows a part of the results.

Assay: chemical genetic growth profiling, strain panel (AID 1159580);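 further: tested at 20 µM; growth read once vehicle control cultures reached saturation at 30 °C; 1 = growth at the plate median or of vehicle wells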
Conditions: S. cerevisiae deletion strains, growth OD

Measured: normalized growth

COc1c(OC)c2occc2c2oc(=O)ccc12
inactive: locus YAL021C, strain ccr4, stronger effect = lower value 0.988 | locus YAL026C, strain drs2, stronger effect = lower value 0.987 | locus YAL030W, strain snc1, stronger effect = lower value 0.99 | locus YBL061C, strain skt5, stronger effect = lower value 0.979 | locus YBR009C, strain hhf1, stronger effect = lower value 0.958 | locus YBR021W, strain FUR4, stronger effect = lower value 1.01 | locus YBR023C, strain chs3, stronger effect = lower value 0.976 | locus YBR171W, strain sec66, stronger effect = lower value 0.973 | locus YBR229C, strain ROT2, stronger effect = lower value 0.967 | locus YBR231C, strain swc5, stronger effect = lower value 0.96 | locus YBR279W, strain paf1, stronger effect = lower value 0.973 | locus YCL011C, strain gbp2, stronger effect = lower value 0.979 | locus YCL016C, strain dcc1, stronger effect = lower value 0.98 | locus YCL029C, strain bik1, stronger effect = lower value 0.983 | locus YCL061C, strain MRC1, stronger effect = lower value 0.978 | locus YCL069W, strain vba3, stronger effect = lower value 0.989 | locus YCR088W, strain abp1, stronger effect = lower value 0.987 | locus YDL005C, strain med2, stronger effect = lower value 0.998 | locus YDL035C, strain GPR1, stronger effect = lower value 0.924 | locus YDL040C, strain nat1, stronger effect = lower value 0.981 | locus YDL074C, strain BRE1, stronger effect = lower value 0.86 | locus YDL101C, strain DUN1, stronger effect = lower value 0.949 | locus YDL134C, strain PPH21, stronger effect = lower value 0.948 | locus YDL185W, strain tfp1, stronger effect = lower value 0.945 | locus YDR001C, strain nth1, stronger effect = lower value 0.973 | locus YDR069C, strain doa4, stronger effect = lower value 1 | locus YDR101C, strain arx1, stronger effect = lower value 0.927 | locus YDR137W, strain rgp1, stronger effect = lower value 0.952 | locus YDR159W, strain sac3, stronger effect = lower value 1.01 | locus YDR297W, strain sur2, stronger effect = lower value 0.974 | locus YDR318W, strain mcm21, stronger effect = lower value 0.95 | locus YDR334W, strain swr1, stronger effect = lower value 0.967 | locus YDR335W, strain msn5, stronger effect = lower value 0.978 | locus YDR388W, stronger effect = lower value 0.959 | locus YDR392W, strain spt3, stronger effect = lower value 0.765 | locus YEL003W, strain gim4, stronger effect = lower value 0.982 | locus YEL037C, strain rad23, stronger effect = lower value 0.981 | locus YEL061C, strain CIN8 (second series), stronger effect = lower value 0.984 | locus YEL061C, strain CIN8, stronger effect = lower value 0.963 | locus YER015W, strain faa2, stronger effect = lower value 0.972 | locus YER016W, strain bim1, stronger effect = lower value 0.984 | locus YER110C, stronger effect = lower value 0.949 | locus YER111C, strain swi4, stronger effect = lower value 0.992 | locus YER155C, strain BEM2, stronger effect = lower value 0.962 | locus YER167W, strain BCK2, stronger effect = lower value 0.97 | locus YFR010W, strain ubp6, stronger effect = lower value 0.98 | locus YGL078C, strain dbp3, stronger effect = lower value 0.979 | locus YGL086W, strain mad1, stronger effect = lower value 0.937 | locus YGL167C, strain pmr1, stronger effect = lower value 0.975 | locus YGL173C, strain kem1, stronger effect = lower value 0.986 | locus YGL227W, strain vid30, stronger effect = lower value 0.994 | locus YGL240W, strain doc1, stronger effect = lower value 0.931 | locus YGL248W, strain PDE1, stronger effect = lower value 0.95 | locus YGL253W, strain hxk2, stronger effect = lower value 0.956 | locus YGR078C, strain PAC10, stronger effect = lower value 0.882 | locus YGR252W, strain gcn5, stronger effect = lower value 0.802 | locus YHR013C, strain ard1, stronger effect = lower value 1.01 | locus YHR027C, strain rpn1, stronger effect = lower value 0.984 | locus YHR030C, strain SLT2, stronger effect = lower value 0.945 and 0.955 | locus YHR079C, strain IRE1 (second series), stronger effect = lower value 0.977 | locus YHR079C, strain IRE1, stronger effect = lower value 0.944 | locus YHR094C, strain hxt1, stronger effect = lower value 0.985 | locus YHR129C, strain ARP1, stronger effect = lower value 0.959 | locus YHR142W, strain chs7, stronger effect = lower value 0.904 | locus YHR200W, strain rpn10, stronger effect = lower value 0.923 | locus YIL066C, strain RNR3, stronger effect = lower value 0.88 | locus YIL073C, strain SPO22, stronger effect = lower value 0.955 | locus YIL125W, strain kgd1, stronger effect = lower value 0.979 | locus YIR030C, strain dcg1, stronger effect = lower value 0.962 | locus YJL092W, strain hpr5, stronger effect = lower value 0.972 | locus YJL095W, strain BCK1 (second series), stronger effect = lower value 0.974 | locus YJL115W, strain asf1, stronger effect = lower value 0.984 | locus YJL129C, strain trk1, stronger effect = lower value 0.993 | locus YJL134W, strain LCB3, stronger effect = lower value 0.967 | locus YJL154C, strain vps35, stronger effect = lower value 0.987 | locus YJL164C, strain tpk1, stronger effect = lower value 0.966 | locus YJL166W, strain qcr8, stronger effect = lower value 0.945 | locus YJL168C, strain set2, stronger effect = lower value 0.977 | locus YJL187C, strain SWE1 (second series), stronger effect = lower value 0.947 | locus YJL187C, strain SWE1, stronger effect = lower value 0.973 | locus YJR043C, strain POL32, stronger effect = lower value 0.887
active: locus YDL192W, strain arf1, stronger effect = lower value 0.866 | locus YDR162C, strain NBP2, stronger effect = lower value 0.822 | locus YDR195W, strain ref2 1.14 [resistant] | locus YDR502C, strain sam2, stronger effect = lower value 0.918 | locus YER155C, strain BEM2 (second series), stronger effect = lower value 0.832 | locus YGR135W, strain pre9, stronger effect = lower value 0.881
0.785 (active) and 0.957 (inactive): locus YJL095W, strain BCK1, stronger effect = lower value
